The panel holds about 83,000 compounds, 20% with a hit somewhere; the sample as a whole holds those more often.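 48-hour exposure, single concentration, 96-well plates; percent growth endpoint where 0 means no net growth. Active: below 10.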 Active and inactive are the calls of the source.
These compounds were tested on MDA-MB-468 breast (assay: NCI-60 one-dose screen, 48 h (100 = growth as untreated, 0 = no growth, -100 = all killed)). Conditions: 10 µM unless noted.
With `COc1ccc(-c2nc(Nc3ccc(F)cc3)nc(Nc3ccc4c(c3)nc(C)n4Cc3ccccc3)n2)cc1` the growth was 28.4% (inactive).
For `NC(N)=Nc1ccc(Oc2ccc(Nc3ccc(Cl)c(C(F)(F)F)c3)cc2)cc1`, the growth was 22.2% (inactive).
With `Cc1nn(-c2ccc(F)cc2)c2ncnc(Nc3ccc(NC(=O)Nc4ccc(Cl)c(C(F)(F)F)c4)cc3)c12` the growth was -2.58% (active).
In the case of `COc1cccc(NC(=O)c2sc3nc4c(cc3c2N)CN(Cc2ccccc2)CC4)c1`, the growth is reported as 64.4% (inactive).
`COc1cc(OC)c(C(=O)/C=C/c2ccc(C#N)cc2)c(OC)c1` was tested, and the growth was -6.07% (active).
`O=C1C=CC2(NN=C(c3ccccc3)N2c2ccc(Cl)cc2)c2cccc(O)c21` (centres undefined) was tested, and the growth was 47.6% (inactive).
`CC1(C)CN(Cc2ccccc2)CCN1Cc1ccccc1` was tested, and the growth was 106% (inactive).
`Oc1ccc(Cl)cc1Sc1cc(Cl)ccc1O` was tested, and the growth was 22% (inactive).
`CN(C)c1ccc(/C=c2\s/c(=C\C(=O)C(C)(C)C)[nH]c2=O)cc1` was tested, and the growth was 109% (inactive).
With `CC(=O)N1CCN(CCNC(=O)n2cc(-c3ccncc3)c(-c3cc(O)cc(Cl)c3)n2)CC1` the growth was 32.4% (inactive).
With `Cc1c2cnccc2c(C)c2c1c1cc(C(=O)O)ccc1n2C` the growth was -7.86% (active).
For `CCCCN(CCCC)C(=O)[C@H](CC)[C@@H]1CC[C@@H](C)[C@@H]([C@H](C)[C@@H](O)[C@@H](C)C(=O)[C@H](CC)C2O[C@]3(C=CC(=O)[C@]4(CC[C@@](C)([C@H]5CC[C@](O)(CC)[C@H](C)O5)O4)O3)[C@H](C)C[C@@H]2C)O1` (some centres undefined), the growth was -11.5% (active).
With `Cc1cc(C)c(S(=O)(=O)Oc2ccccc2[N+](=O)[O-])c(C)c1` the growth was -0.215% (active).
For `Cc1nc(-c2cc3ccccc3oc2=O)ccc1C(=O)/C=C/c1ccc(Cl)c(Cl)c1`, the growth was 110% (inactive).
In the case of `Cc1ccc2nc3c(nc2c1)-c1cccc2cccc-3c12`, the growth is reported as 48.1% (inactive).
`Cc1ccc(S(=O)(=O)OC[C@@]2(C)CC[C@]3(C)CC[C@]4(C)C(=CC[C@@H]5[C@@]6(C)CCCNC(C)(C)[C@@H]6CC[C@]54C)[C@@H]3C2)cc1` was tested, and the growth was -85.5% (active).
For `COc1ccc(OC)c(/C=C/[C@H]2O[C@@H](C)[C@H](O)[C@@H]2O)c1`, the growth was 114% (inactive).
`CC(C)C(=O)Nc1ccc([N+](=O)[O-])c(C(F)(F)F)c1` was tested, and the growth was 61.7% (inactive).
For `CC(=O)c1c[nH]c2ccccc12`, the growth was 104% (inactive).
`CCOc1nc(-c2ccccc2)cc2c(O)c(C(=O)O)[nH]c(=O)c12` was tested, and the growth was 96.2% (inactive).
In the case of `NCCCNc1nc2ccccc2c2c(=O)c3cccc(Cl)c3sc12`, the growth is reported as -80.2% (active).
In the case of `CN=C1C=CC(=C(c2ccc(N(C)C)cc2)c2ccc(N(C)C)cc2)C=C1`, the growth is reported as -47.5% (active).
In the case of `Cc1cc(N2CCCCC2)nc(N(CCNc2ccnc3cc(Cl)ccc23)Cc2ccco2)n1`, the growth is reported as -0.362% (active).
`CCOC(=O)c1c(NC(=O)c2cccc(C(F)(F)F)c2)sc2cc(O)ccc12` was tested, and the growth was 85.4% (inactive).
`O=C(O)CNS(=O)(=O)c1ccc(OCCOc2ccc(S(=O)(=O)NCC(=O)O)cc2)cc1` was tested, and the growth was 97.7% (inactive).
In the case of `CCOC(=O)c1cnc2c(N=Nc3ccc(OC)cc3)c(N)nn2c1N`, the growth is reported as 116% (inactive).
`COc1ccc(Cn2cc3c(c2-c2cc(OC)c(OC)c(OC)c2)CCc2c(CN4CCCC4)noc2-3)cc1` was tested, and the growth was 50.7% (inactive).
`CC1(C)CC[C@]2(C(=O)O)CC[C@]3(C)C(=CCC4[C@@]5(C)C[C@@H](O)[C@@H]6OC(c7ccccc7O)OC[C@@]6(C)C5CC[C@]43C)C2C1` (some centres undefined) was tested, and the growth was 69.4% (inactive).
With `Nc1ccc(S(=O)(=O)Nc2ncccn2)cc1` the growth was 109% (inactive).
With `N#CC(C#N)N=Nc1ccc(Cl)cc1Cl` the growth was 58.8% (inactive).
For `COc1cccc(O)c1O`, the growth was 86.7% (inactive).
For `NC(=O)CSc1nc(-c2ccc(F)cc2)cc(-c2ccco2)n1`, the growth was 71.7% (inactive).
In the case of `O=C1Nc2cc(Cl)ccc2/C1=C\c1ccc(OCc2ccc(Br)cc2F)cc1`, the growth is reported as -37.8% (active).
In the case of `CCCCCCSc1ncnc2nc[nH]c12`, the growth is reported as 67.3% (inactive).
For `OCc1ccccc1F`, the growth was 72.9% (inactive).
In the case of `CN1C(=O)CN2CCc3ccccc3C2c2cc(Cl)ccc21` (centres undefined), the growth is reported as 115% (inactive).
In the case of `NS(=O)(=O)c1ccc(-c2cc(-c3nnc(SCC(=O)Nc4ccc(C(=O)/C=C/c5ccc(Cl)cc5)cc4)n3-c3ccccc3)c3ccccc3n2)cc1`, the growth is reported as 84.5% (inactive).
In the case of `CC(C)(C)n1cc(-c2ccnc(NCCNS(=O)(=O)c3ccc(Br)cc3)c2)c(-c2cccc(O)c2)n1`, the growth is reported as 2.11% (active).
For `COc1ccc(-c2nc3sc(-c4cc(OC)c(OC)c(OC)c4)nn3c2/C=C2/C(=O)Nc3ccc(F)cc32)cc1`, the growth was -65.3% (active).
